SMILES strings stand for the structures. The source made the active and inactive calls. Unless noted, no stated cut-off is given here; in the data, active means nuclear beta-catenin stimulation mostly above about 4.2% (no sharp cut-off); inactive means mostly below about 10%.

Assay [1] can be described thus: Wnt pathway potentiators raising nuclear beta-catenin – imaging, WNT3A-conditioned medium, mouse C2C12, NPC library, primary screen (AID 1117326). Further: reference of the scale not given here. As to conditions: stronger effect = higher value.
A short description of assay [2]: stimulators of insulin release from INS-1E, primary screen, cell-based, 5 mM glucose, NPC library (AID 1117329;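 active means compound raises insulin release from rat beta cells at 5 mM glucose, no numeric limit stated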; further: reference of the scale not given here). The conditions noted are these: rat INS-1E insulin secretion, at 10 µM, stronger effect = higher value.
Assay [3] in a line: growth inhibition of GSK3B-pretreated HCT116 cells – cell-based, CellTiter-Glo, 0.2 to 20 µM (AID 1117336;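 active means compounds lowering colon cancer cell viability after pretreatment blocking the GSK3B kinase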). As to conditions: HCT116 viability after GSK3B inhibitor, at 20 µM, stronger effect = higher value. In general terms: ATP-based viability assays read luminescence as a measure of living cells.
Assay [4] can be described thus: inhibition of endothelial tube formation, primary screen, imaging, VEGF stimulated, CD31 staining, tube area, NPC library (AID 1117340;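 active means compound that reduces growth-factor-driven endothelial tube area in a mixed cell culture, no cutoff stated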). The conditions noted are these: VEGF-stimulated ADSC/ECFC co-culture, at 10 µM, stronger effect = higher value.
Assay [5] can be described thus: GLP1 release stimulators, primary, NCI-H716, NPC library (AID 1117341;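 active means compound raises GLP1 secretion from the human gut endocrine cells, with no numeric limit stated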; further: reference of the scale not given here). The conditions noted are these: NCI-H716 cells, at 10 µM, stronger effect = higher value.
Assay [6] can be described thus: HCT116 colon cancer cell growth inhibition, primary screen, CellTiter-Glo luminescence, NPC library (AID 1117342;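 active means compounds that lower survival of HCT116 colon cancer cells in the luminescence readout, no numeric limit stated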). As to conditions: at 20 µM (top of the series).
Assay [7] in a line: reduced SW480 viability measured with CellTiter-Glo, NPC library, primary (AID 1117343;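 active means compounds that lower viability of the colon cancer cells in the luminescence readout, with no numeric limit stated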). The conditions noted are these: CellTiter-Glo luminescence; at 20 µM (top of the series).
Assay [8] is described as follows: NPC library primary testing for decreased DLD-1 cell viability via CellTiter-Glo (AID 1117346;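 active means compounds that lower survival of DLD-1 colon cancer cells in the luminescence readout, no cutoff given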). As to conditions: DLD-1 viability, CellTiter-Glo luminescence; at 20 µM (top of the series).

On to `CCOC(=O)C(=O)CCc1ccccc1`, for which the nuclear beta-catenin stimulation in assay [1] (at 10 µM) was 0.7% (inactive); in assay [1] (stimulation, at 2 µM), 2%. Moreover, the insulin secretion stimulation in assay [2] was 2.2% (inactive). Besides, the viability decrease in assay [3] was -4.7% (inactive). The tube area decrease in assay [4] was -7.2% (inactive). Further, the GLP1 secretion stimulation in assay [5] is 5% (inactive). The inhibition of viability in assay [6] is 10.3% (inactive). Further, the results for the viability decrease (inhibition) in assay [7] and in assay [8] were -2.4% (inactive) and 1% (inactive), respectively.
`CCc1ccc(C(=O)C(C)CN2CCCCC2)cc1` (centres undefined): the nuclear beta-catenin stimulation in assay [1] (at 10 µM) is -0.3% (inactive); in assay [1] (stimulation, at 2 µM), -0.1%. Moreover, in assay [2], the insulin secretion stimulation was 14.3% (inactive). In assay [3], the viability decrease was -4.9% (inactive). For the same compound, the tube area decrease in assay [4] is -30.1% (inactive). For the same compound, in assay [5], the GLP1 secretion stimulation was -1.5% (inactive). Also, in assay [6], the inhibition of viability was 19.2% (inactive). The viability decrease (inhibition) in assay [7] was 7.4% (inactive); in assay [8], -0.2% (inactive).
As to `O=C(Oc1ccccc1)c1ccccc1O`, the nuclear beta-catenin stimulation was -0.5% (inactive) in assay [1] (at 10 µM) and -1% in assay [1] (stimulation, at 2 µM). Moreover, the insulin secretion stimulation in assay [2] is -1.5% (inactive). In addition, in assay [3], the viability decrease was -4.35% (inactive). The tube area decrease in assay [4] was 14.3% (inactive). Further, in assay [5], the GLP1 secretion stimulation is -1.2% (inactive). In assay [6], the inhibition of viability was 9.1% (inactive). Further, the viability decrease (inhibition) is 84.4% (active) in assay [7] and 12.1% (inactive) in assay [8].
Regarding `CCCCC/C(C=O)=C\c1ccccc1`, the nuclear beta-catenin stimulation is 0.8% (inactive) in assay [1] (at 10 µM) and 4.5% in assay [1] (stimulation, at 2 µM). In addition, the insulin secretion stimulation in assay [2] is 1% (inactive). Further, the viability decrease in assay [3] was -20.6% (inactive). Moreover, the tube area decrease in assay [4] was 30.3% (inactive). Also, the GLP1 secretion stimulation in assay [5] was 0.1% (inactive). Further, the inhibition of viability in assay [6] was 1.1% (inactive). Also, the viability decrease (inhibition) in assay [7] was 12.8% (inactive); in assay [8], -11.3% (inactive).
Take `Cc1cc(CCCOc2c(C)cc(-c3noc(C(F)(F)F)n3)cc2C)on1`: the nuclear beta-catenin stimulation in assay [1] (at 10 µM) is 9.7% (inactive); in assay [1] (stimulation, at 2 µM), -3.5%. In addition, in assay [2], the insulin secretion stimulation is -0.2% (inactive). Moreover, the viability decrease in assay [3] was 46.3% (inactive). Also, in assay [4], the tube area decrease was -0.1% (inactive). For the same compound, the GLP1 secretion stimulation in assay [5] is -4.1% (inactive). In addition, the inhibition of viability in assay [6] is 68.5% (active). In addition, the viability decrease (inhibition) in assay [7] is 45.6% (inactive); in assay [8] it was 71.8% (active).
Turning to `CCCC(=O)O[C@]1(C(=O)CC)CC[C@H]2[C@@H]3CCC4=CC(=O)CC[C@]4(C)[C@H]3[C@@H](O)C[C@@]21C`, the nuclear beta-catenin stimulation was -0.2% (inactive) in assay [1] (at 10 µM) and 1.5% in assay [1] (stimulation, at 2 µM). For the same compound, the insulin secretion stimulation in assay [2] is 6.6% (inactive). In addition, in assay [3], the viability decrease is 12.1% (inactive). Also, the tube area decrease in assay [4] is -2.7% (inactive). Moreover, the GLP1 secretion stimulation in assay [5] is 5.3% (inactive). Besides, in assay [6], the inhibition of viability is 18.1% (inactive). In addition, the viability decrease (inhibition) in assay [7] is 35.2% (inactive); in assay [8], 25.5% (inactive).
On to `CCOC(=O)Oc1ccc(CCNC(=O)[C@H](CCSC)NC(C)=O)cc1OC(=O)OCC`, for which the nuclear beta-catenin stimulation in assay [1] (at 10 µM) is -0.7% (inactive); in assay [1] (stimulation, at 2 µM), 1.3%. In addition, the insulin secretion stimulation in assay [2] was -1.6% (inactive). Further, the viability decrease in assay [3] was 41% (inactive). In assay [4], the tube area decrease is 1.3% (inactive). Besides, in assay [5], the GLP1 secretion stimulation was -1.1% (inactive). Also, the inhibition of viability in assay [6] was 2.33% (inactive). The viability decrease (inhibition) is 14.7% (inactive) in assay [7] and 18.4% (inactive) in assay [8].
For the compound `CNC(=O)c1cnn(-c2nc(N)c3ncn([C@@H]4O[C@H](CO)[C@@H](O)[C@H]4O)c3n2)c1`, the nuclear beta-catenin stimulation in assay [1] (at 10 µM) was 2.6% (inactive); in assay [1] (stimulation, at 2 µM) it was 4.8%. Also, the insulin secretion stimulation in assay [2] is -0.3% (inactive). The viability decrease in assay [3] is 3.8% (inactive). Also, the tube area decrease in assay [4] was 20.4% (inactive). In assay [5], the GLP1 secretion stimulation was 4.6% (inactive). Moreover, the inhibition of viability in assay [6] was 1% (inactive). For the same compound, the viability decrease (inhibition) was 6.8% (inactive) in assay [7] and -13.2% (inactive) in assay [8].
Consider `CC1(C)OC(=O)Nc2ccc(Br)cc21`, for which the nuclear beta-catenin stimulation in assay [1] (at 10 µM) is 3% (inactive); in assay [1] (stimulation, at 2 µM), -1%. For the same compound, the insulin secretion stimulation in assay [2] was 6.1% (inactive). Also, the viability decrease in assay [3] was 9.6% (inactive). The tube area decrease in assay [4] was 13.5% (inactive). In addition, the GLP1 secretion stimulation in assay [5] is -2% (inactive). The inhibition of viability in assay [6] was -4.8% (inactive). The viability decrease (inhibition) in assay [7] was 20.9% (inactive); in assay [8], 2.5% (inactive).
For `O=C1CCCc2c(O)cccc21`, the nuclear beta-catenin stimulation is 1.1% (inactive) in assay [1] (at 10 µM) and 2.2% in assay [1] (stimulation, at 2 µM). Also, the insulin secretion stimulation in assay [2] was 0.3% (inactive). In addition, in assay [3], the viability decrease was 1% (inactive). Further, the tube area decrease in assay [4] is 19.3% (inactive). Besides, the GLP1 secretion stimulation in assay [5] was 2.2% (inactive). Besides, the inhibition of viability in assay [6] is 11.4% (inactive). The viability decrease (inhibition) in assay [7] is 12.5% (inactive); in assay [8] it was -7.2% (inactive).
Take `CCC(CN)=C(c1ccccc1)c1ccccc1`: the nuclear beta-catenin stimulation in assay [1] (at 10 µM) is -0.1% (inactive); in assay [1] (stimulation, at 2 µM), 0.1%. Moreover, the insulin secretion stimulation in assay [2] is 29.4% (active). Moreover, in assay [3], the viability decrease is 17.9% (inactive). In addition, the tube area decrease in assay [4] was 7% (inactive). Besides, the GLP1 secretion stimulation in assay [5] is 2.2% (inactive). In addition, in assay [6], the inhibition of viability is 78.6% (active). The viability decrease (inhibition) in assay [7] was 92% (active); in assay [8] it was 55.1% (active).
For the compound `O=P(O)(O)C(O)(Cc1cnc2ccccn12)P(=O)(O)O`, the nuclear beta-catenin stimulation in assay [1] (at 10 µM) is -0.5% (inactive); in assay [1] (stimulation, at 2 µM), 1.4%. In addition, the insulin secretion stimulation in assay [2] was -0.3% (inactive). Further, in assay [3], the viability decrease is 2.2% (inactive). For the same compound, the tube area decrease in assay [4] was 7.8% (inactive). In assay [5], the GLP1 secretion stimulation is 4.3% (inactive). In addition, the inhibition of viability in assay [6] is 13.5% (active). Besides, the viability decrease (inhibition) was 3.6% (inactive) in assay [7] and 9.7% (inactive) in assay [8].
With `CO[C@@H]1[C@@H](O[C@@H]2O[C@H](C)[C@@H](O[C@H]3C[C@@](C)(O)[C@@H](O)[C@H](C)O3)[C@H](N(C)C)[C@H]2O)[C@@H](CC=O)C[C@@H](C)[C@@H](O[C@@H]2CC[C@H](N(C)C)[C@@H](C)O2)/C=C/C=C/C[C@@H](C)OC(=O)C[C@H]1OC(C)=O`, the nuclear beta-catenin stimulation in assay [1] (at 10 µM) is -0.1% (inactive); in assay [1] (stimulation, at 2 µM), -1.2%. In assay [2], the insulin secretion stimulation is 3.3% (inactive). Besides, the viability decrease in assay [3] is 0.2% (inactive). Moreover, the tube area decrease in assay [4] was 3% (inactive). In addition, the GLP1 secretion stimulation in assay [5] is 9.9% (inactive). The inhibition of viability in assay [6] was 23.2% (inactive). Besides, the results for the viability decrease (inhibition) in assay [7] and in assay [8] were 59.8% (active) and 18.7% (inactive), respectively.
Regarding `CC(C)=CCNc1ncnc2c1ncn2[C@@H]1O[C@H](CO)[C@@H](O)[C@H]1O`, the nuclear beta-catenin stimulation in assay [1] (at 10 µM) was 4.6% (inactive); in assay [1] (stimulation, at 2 µM) it was 1.9%. Besides, the insulin secretion stimulation in assay [2] was 1.8% (inactive). In addition, the viability decrease in assay [3] was 109% (active). For the same compound, the tube area decrease in assay [4] was 106% (active). In assay [5], the GLP1 secretion stimulation is 0.8% (inactive). Also, the inhibition of viability in assay [6] was 111% (active). Also, the results for the viability decrease (inhibition) in assay [7] and in assay [8] were 110% (active) and 101% (active), respectively.
As to `O=Cc1ccc(O)c(O)c1O`, the nuclear beta-catenin stimulation in assay [1] (at 10 µM) is 1.4% (inactive); in assay [1] (stimulation, at 2 µM) it was 1.9%. Moreover, the insulin secretion stimulation in assay [2] is -1.7% (inactive). Moreover, the viability decrease in assay [3] is 87.5% (active). For the same compound, in assay [4], the tube area decrease was 3.3% (inactive). The GLP1 secretion stimulation in assay [5] was 3.4% (inactive). In addition, in assay [6], the inhibition of viability was 44.2% (inactive). Further, the viability decrease (inhibition) was 78.5% (active) in assay [7] and 36.5% (inactive) in assay [8].
As for `Nc1ccc(/C=C/c2ccc(N)cc2S(=O)(=O)O)c(S(=O)(=O)O)c1`, the nuclear beta-catenin stimulation is 0.5% (inactive) in assay [1] (at 10 µM) and 0.9% in assay [1] (stimulation, at 2 µM). Besides, the insulin secretion stimulation in assay [2] was 0.1% (inactive). For the same compound, the viability decrease in assay [3] is -4.75% (inactive). Also, the tube area decrease in assay [4] is -11.3% (inactive). Moreover, in assay [5], the GLP1 secretion stimulation is -0.8% (inactive). Moreover, the inhibition of viability in assay [6] was -10.1% (inactive). The viability decrease (inhibition) in assay [7] was 13% (active); in assay [8], -4.05% (inactive).

(Values after PubChem BioAssay.)
